Test [1] deals with Thyrotropin receptor (Homo sapiens) (UniProt P16473). In words: qHTS assay to identify small molecule antagonists of the thyroid stimulating hormone receptor (TSHR) signaling pathway (AID 1259385; calls by dose curve; also: nearly all actives have a fitted effect of over 20% in size). A digest of the protocol:
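Antagonist mode: compound-treated TSHR-expressing HEK293 cells were stimulated with 1.5 ng/mL TSH (final) in presence of Ro20-1724 for 30 min at RT. HTRF cAMP detection after 1 h; each compound tested at 15 concentrations, triplicate.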

Test [2] can be described thus: qHTS assay to identify small molecule agonists of the estrogen receptor alpha (ER-alpha) signaling pathway in the presence of an antagonist - cell viability counter screen (AID 1259386).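 Also: series mostly up to about 92 µM; cells exposed to compounds for 22 h at 37 °C before the viability read; nearly all actives have a fitted effect of over 30% in size.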 A digest of the protocol: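 The test measures whether compounds kill ER-alpha reporter cells (VM7Luc4E2) under antagonist co-treatment (ICI-182,780, 10.0nM). Fluorescence from CellTiter-Fluor is read after a 22hr exposure.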
(In qHTS, concentration-response curves come from the screen itself.)

The target in test [3] is Progesterone receptor (Homo sapiens) (UniProt P06401). In words: qHTS assay to identify small molecule agonists of the progesterone receptor (PR) signaling pathway (AID 1346784; calls by dose curve; also: nearly all actives have a fitted effect of over 30% in size). A digest of the protocol: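 Agonist mode, quantitative HTS format in a HEK 293T line expressing a UAS-controlled beta-lactamase reporter; 16 hr compound exposure at 37C in 2% charcoal-stripped FBS, then LiveBLAzer B/G FRET fluorescence.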

The target is the same in test [4]. In words: qHTS assay to identify small molecule antagonists of the progesterone receptor (PR) signaling pathway (AID 1346795; active = well fitted inhibition curve with a large enough effect in the signal ratio in the repeat runs, not every such curve was filed as active; the % refers to the signal ratio; also: potency is read from the fitted curve at half-maximal effect). A digest of the protocol: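 HEK293T PR-UAS-bla reporter cells in charcoal-stripped serum (2%) received compound after a 6 hr settling period, followed by R5020 agonist at 1 nM final; 16 hr incubation preceded the FRET substrate step and fluorescence measurement.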

The nature of test [5]: qHTS assay to identify small molecule antagonists of the progesterone receptor (PR) signaling pathway - cell viability counter screen (AID 1346798). Also: series mostly up to about 92 µM; nearly all actives have a fitted effect of over 50% in size. The gist of the method:
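Same-well multiplex: after 16 hr at 37C with compound and R5020 stimulation, HEK293T cells carrying a UAS-bla reporter received LiveBLAzer substrate (2 hr RT), then CellTiter-Glo (30 min RT) for luminescent viability.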

Test [6] can be described thus: qHTS assay to identify small molecule agonists of the progesterone receptor (PR) signaling pathway - cell viability counter screen (AID 1346799; calls by dose curve; also: nearly all actives have a fitted effect of over 45% in size; also: potency is read from the fitted curve at half-maximal effect). A digest of the protocol: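 Counter screen for cytotoxicity: compound-treated PR-UAS-bla HEK293T cells (16 hr, 37C, 5% CO2) were assayed with CellTiter-Glo, luminescence measured after 30 min at room temperature.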
Test [7] is described as follows: qHTS assay to identify small molecule antagonists of the TGF-beta/Smad signaling pathway - cell viability counter screen (AID 1346824). Also: nearly all actives have a fitted effect of over 50% in size. The gist of the method: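 Cytotoxicity counter-screen run in the same wells as the beta-lactamase Smad reporter read: CellTiter-Glo luminescence after 30 min at room temperature. HEK 293T SBE-bla cells had 5 hr compound exposure at 37 C with TGF-beta1 (0.25 ng/mL stock).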

Test [8] can be described thus: qHTS assay to identify small molecule agonists of the TGF-beta/Smad signaling pathway - cell viability counter screen (AID 1346829). Also: top concentration of the series differs between compounds; nearly all actives have a fitted effect of over 45% in size. A digest of the protocol: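 Luminescence from CellTiter-Glo, read after a 30 min room-temperature incubation, gives cell viability of SBE-bla HEK 293T cells treated 5 hr with compounds at 37 C.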
The nature of test [9]: qHTS assay to identify small molecule agonists of the TGF-beta/Smad signaling pathway (AID 1346859; active = well fitted activation curve with a large enough effect in the signal ratio in the repeat runs, not every such curve was filed as active; the % refers to the signal ratio; also: series mostly up to about 77 µM). A digest of the protocol:
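Smad-responsive beta-lactamase reporter cells (HEK 293T) received compounds from DMSO stocks after overnight attachment, were incubated 5 hr, then treated 2 hr with FRET substrate before dual-emission fluorescence measurement (405 nm excitation).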

Test [10] deals with Thyrotropin-releasing hormone receptor (Homo sapiens) (UniProt P34981). In words: qHTS assay to identify small molecule antagonists of the thyrotropin-releasing hormone receptor (TRHR) signaling pathway (AID 1346877; active = well fitted inhibition curve with a large enough effect in the repeat runs, not every such curve was filed as active; also: series mostly up to about 51 µM). A digest of the protocol: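 Overnight-plated (18 h, 37 °C) HEK293 cells expressing TRHR were dye-loaded 2 h, treated with compound, then stimulated with TRH at 1 nM final. Fluorescence intensity was captured every second for 3 min.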

Unmarked numbers belong to inactive results. Inconclusive results are not listed. Calls of active or inactive are those of the source. Unless noted, calls follow the shape of the dose curve; as a rule, active = well fitted curve in the direction sought with a large enough effect in the repeat runs; inconclusive = weak or mixed curves; inactive = no such curve, though single readings can be large; an effect the other way counts as inactive or inconclusive.

The record followed here is PubChem BioAssay (Tox21).

Thyrotropin-releasing hormone receptor (Homo sapiens), sequence (P34981 whole entry, looked up): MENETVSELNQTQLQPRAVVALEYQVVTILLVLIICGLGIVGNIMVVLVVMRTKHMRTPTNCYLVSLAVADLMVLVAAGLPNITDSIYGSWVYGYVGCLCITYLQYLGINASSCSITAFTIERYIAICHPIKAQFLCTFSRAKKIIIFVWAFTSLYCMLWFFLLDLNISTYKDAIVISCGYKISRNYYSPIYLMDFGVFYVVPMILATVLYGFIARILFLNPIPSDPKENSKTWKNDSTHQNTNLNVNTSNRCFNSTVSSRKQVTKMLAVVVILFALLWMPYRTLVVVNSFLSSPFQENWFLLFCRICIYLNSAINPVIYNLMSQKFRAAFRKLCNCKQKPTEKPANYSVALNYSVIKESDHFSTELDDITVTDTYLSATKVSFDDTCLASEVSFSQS
Progesterone receptor (Homo sapiens), sequence (P06401 whole entry, looked up): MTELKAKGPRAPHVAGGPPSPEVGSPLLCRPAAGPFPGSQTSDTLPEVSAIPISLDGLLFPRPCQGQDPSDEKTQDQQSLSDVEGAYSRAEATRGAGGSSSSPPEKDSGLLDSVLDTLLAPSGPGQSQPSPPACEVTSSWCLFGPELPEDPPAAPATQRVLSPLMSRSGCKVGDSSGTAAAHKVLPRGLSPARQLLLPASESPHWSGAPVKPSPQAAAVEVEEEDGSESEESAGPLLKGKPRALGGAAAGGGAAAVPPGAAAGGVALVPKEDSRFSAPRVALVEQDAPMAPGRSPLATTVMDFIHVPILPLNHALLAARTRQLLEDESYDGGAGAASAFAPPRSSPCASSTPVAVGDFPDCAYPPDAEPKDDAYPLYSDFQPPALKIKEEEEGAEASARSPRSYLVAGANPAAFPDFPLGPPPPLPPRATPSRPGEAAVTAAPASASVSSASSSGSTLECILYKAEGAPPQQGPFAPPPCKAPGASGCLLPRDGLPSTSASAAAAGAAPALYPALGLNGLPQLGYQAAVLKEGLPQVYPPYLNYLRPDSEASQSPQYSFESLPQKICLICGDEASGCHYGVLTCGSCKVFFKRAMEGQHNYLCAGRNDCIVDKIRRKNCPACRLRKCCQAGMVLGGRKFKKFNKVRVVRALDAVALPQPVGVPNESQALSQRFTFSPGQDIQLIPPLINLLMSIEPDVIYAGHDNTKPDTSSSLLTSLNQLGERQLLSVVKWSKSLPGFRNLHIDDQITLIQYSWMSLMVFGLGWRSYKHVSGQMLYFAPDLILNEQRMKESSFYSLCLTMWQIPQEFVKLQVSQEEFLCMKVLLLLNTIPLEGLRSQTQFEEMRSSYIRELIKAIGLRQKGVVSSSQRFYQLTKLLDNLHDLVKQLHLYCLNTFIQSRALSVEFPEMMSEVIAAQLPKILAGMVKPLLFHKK
Thyrotropin receptor (Homo sapiens), sequence (P16473 whole entry, looked up): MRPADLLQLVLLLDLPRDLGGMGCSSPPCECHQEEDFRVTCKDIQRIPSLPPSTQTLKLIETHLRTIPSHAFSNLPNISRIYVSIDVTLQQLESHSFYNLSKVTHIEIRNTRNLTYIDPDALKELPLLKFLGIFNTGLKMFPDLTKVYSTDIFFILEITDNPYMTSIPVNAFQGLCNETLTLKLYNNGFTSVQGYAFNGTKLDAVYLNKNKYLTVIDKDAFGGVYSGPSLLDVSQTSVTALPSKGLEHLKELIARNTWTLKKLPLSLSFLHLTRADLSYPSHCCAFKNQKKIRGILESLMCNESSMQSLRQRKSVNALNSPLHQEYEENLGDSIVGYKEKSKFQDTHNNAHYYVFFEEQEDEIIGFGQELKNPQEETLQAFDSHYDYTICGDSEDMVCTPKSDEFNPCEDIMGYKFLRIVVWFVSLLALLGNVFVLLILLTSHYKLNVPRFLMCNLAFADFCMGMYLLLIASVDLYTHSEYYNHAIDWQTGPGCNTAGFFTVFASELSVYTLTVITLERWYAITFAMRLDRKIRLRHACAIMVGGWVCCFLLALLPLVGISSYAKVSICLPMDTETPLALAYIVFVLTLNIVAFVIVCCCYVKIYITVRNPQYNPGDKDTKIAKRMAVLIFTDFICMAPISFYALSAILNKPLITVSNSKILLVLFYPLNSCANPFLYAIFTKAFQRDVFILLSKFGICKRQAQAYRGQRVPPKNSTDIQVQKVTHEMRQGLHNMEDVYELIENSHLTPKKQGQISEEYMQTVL

With `NCCC(O)(P(=O)(O)O)P(=O)(O)O`, the Potency entry in test [1], in [2], in test [3], in test [4], in test [5] and in test [6] was “inactive” in each case. The result in test [7], in test [8] and in [9] was inactive.
As for `CC(C)S`, the Potency entry in test [1], in [2], in test [3], in test [4], in test [5] and in test [6] was “inactive” in each case. For the same compound, the compound was classed as inactive in [7], in test [8], in test [9] and in test [10].
With `CCOC(=O)C(Br)c1ccccc1` (stereo not drawn), the Potency result in [1], in test [2], in test [3], in test [4], in test [5] and in test [6] was “inactive” each time. Further, the result in test [7], in test [8] and in test [9] was inactive.
For the compound `C=CCc1cc(OC)c(O)c(C(=O)NCCO)c1`, the Potency result in test [1], in [2], in test [3], in test [4], in [5] and in test [6] was “inactive” throughout. In addition, the result in [7], in [8] and in test [9] was inactive.
Regarding `CC(C)OC(C)C`, the Potency entry in test [1], in test [2], in test [3], in [4], in test [5] and in [6] was “inactive” throughout. Further, the call in test [7], in test [8] and in test [9] was inactive.
Turning to `COC(C)CCO` (stereo not drawn), the Potency result in test [1], in test [2], in [3], in test [4], in [5] and in test [6] was “inactive” in each case. Besides, the compound was classed as inactive in [7] and in test [8].
For the compound `Cc1ncc(CO)c(CN)c1O`, the Potency result in test [1], in test [2], in test [3], in test [4], in test [5] and in test [6] was “inactive” throughout. The call in test [7], in test [8] and in test [9] was inactive.
In the case of `CC(C)CCCCCCc1ccc(OCCOCCO)cc1`, the Potency result in [1], in test [2], in test [3], in test [4], in test [5] and in [6] was “inactive” throughout. For the same compound, the call in test [7], in test [8] and in test [9] was inactive.
Turning to `O=C(O)[C@@H](O)[C@H](O)[C@H](O)[C@@H](O)C(=O)O`, the Potency entry in [1], in test [2], in test [3], in test [4], in test [5] and in test [6] was “inactive” throughout. In addition, the call in [7], in test [8], in [9] and in test [10] was inactive.
For `FC(F)(F)C(F)(F)C(F)(F)C(F)(F)C(F)(F)C(F)(F)C(F)(F)C(F)(F)Br`, the Potency entry in test [1], in test [2], in test [3], in [4], in [5] and in test [6] was “inactive” in each case. The compound was called inactive in test [7], in test [8] and in [9].
As to `COc1cc(C)ccc1C(C)C`, the Potency result in test [1], in test [2], in test [3], in test [4], in test [5] and in [6] was “inactive” throughout. The compound was classed as inactive in test [7], in test [8], in [9] and in test [10].
On to `COC(=O)C(C)O` (stereo not drawn), for which the Potency entry in test [1], in test [2], in [3], in test [4], in test [5] and in test [6] was “inactive” in each case. Besides, the call in test [7], in test [8], in [9] and in test [10] was inactive.
In the case of `CCCNC(C)C(=O)Nc1c(C)csc1C(=O)OC` (stereo not drawn), the Potency result in [1], in test [2], in test [3], in [4], in test [5] and in test [6] was “inactive” throughout. The result in test [7], in [8] and in [9] was inactive.
On to `CN1CCC[C@@H]1Cc1c[nH]c2ccc(CCS(=O)(=O)c3ccccc3)cc12`, for which the Potency result in test [1], in test [2], in test [3], in test [4], in test [5] and in test [6] was “inactive” throughout. For the same compound, the result in [7], in [8], in test [9] and in test [10] was inactive.
As for `CCOc1ccc(NC(N)=O)cc1`, the Potency result in [1], in [2], in test [3], in [4], in test [5] and in test [6] was “inactive” in each case. The result in [8], in test [9] and in test [10] was inactive.
On to `CCOc1ccc2nc(N)sc2c1`, for which the Potency result in [1], in test [2], in test [3], in test [5] and in test [6] was “inactive” each time. Besides, the Potency in test [4] was 60.6 µM (active). The call in test [7], in [8], in test [9] and in test [10] was inactive.
Turning to `Cc1c(N)cccc1N`, the Potency result in test [1], in test [2], in [3], in [4], in test [5] and in test [6] was “inactive” each time. In addition, the result in test [7], in test [8], in test [9] and in test [10] was inactive.
Regarding `CCC1(C)NC(=O)NC1=O` (stereo not drawn), the Potency entry in test [1], in [2], in [3], in test [4], in test [5] and in test [6] was “inactive” in each case. In addition, the outcome in test [7], in test [8], in [9] and in test [10] was inactive.
As to `OCCN1CCN(CCO)CC1`, the Potency result in [1], in test [2], in test [3], in test [4], in [5] and in test [6] was “inactive” each time. For the same compound, the call in test [8], in test [9] and in test [10] was inactive.
Consider `CCCCCCCCc1ccc(S(=O)(=O)O)cc1`, for which the Potency result in [1], in test [2], in test [3], in test [4] and in test [5] was “inactive” in each case. Moreover, the Potency in [6] was 19.2 µM (active). The compound was called inactive in test [7], in [8], in [9] and in [10].
Regarding `CCOc1ccc(NS(=O)(=O)c2ccc(N)cc2)nn1`, the Potency entry in test [1], in test [2], in test [3], in test [4], in test [5] and in [6] was “inactive” each time. Besides, the outcome in [8] and in [9] was inactive.
For the compound `CC(=O)N(CC(O)CN(C(C)=O)c1c(I)c(C(=O)NCC(O)CO)c(I)c(C(=O)NCC(O)CO)c1I)c1c(I)c(C(=O)NCC(O)CO)c(I)c(C(=O)NCC(O)CO)c1I` (stereo not drawn), the Potency result in [1], in test [2], in test [3], in test [4], in test [5] and in [6] was “inactive” throughout. Also, the compound was classed as inactive in [7], in test [8] and in test [10].
On to `CC(C)=CCCC(C)CCOC=O` (stereo not drawn), for which the Potency entry in [1], in test [2], in test [3], in test [4], in test [5] and in test [6] was “inactive” in each case. Besides, the outcome in test [7], in test [8], in test [9] and in test [10] was inactive.
As to `CCCCCCCCCC/C=C/C#N`, the Potency entry in test [1], in test [2], in [3], in test [4], in test [5] and in test [6] was “inactive” in each case. Further, the compound was called inactive in test [7], in [8], in [9] and in test [10].
On to `O=C(CCCl)NCc1ccccc1`, for which the Potency entry in test [1], in [2], in test [3], in [4], in [5] and in test [6] was “inactive” each time. Further, the call in test [8] and in test [9] was inactive.
